# Values joined by “and” are separate entries in the source; they are usually repeats but may differ in a detail not shown here. Equal values may be shown once. Records with an inconclusive call do not appear. A number with no mark means an inactive call. Active and inactive are the calls of the source. Calls follow the shape of the dose curve; as a rule, active = well fitted curve in the direction sought with a large enough effect; inconclusive = small, poorly fitted or top-dose-only effect, or another doubt; inactive = no such curve, though single readings can be large; an effect the other way counts as inactive or inconclusive.
# Legend:
# [1] = target: Cellular tumor antigen p53 (Homo sapiens) (UniProt P04637); assay: Primary qHTS for small molecule compounds that upregulate eGFP-tagged delta133p53alpha (in N-terminal) cells. (AID 2060322); conditions: NCI-H358 eGFP-delta133p53alpha fluorescence, 24 h; activation: active compounds read high; also: nearly all actives have a fitted effect of over 75% in size;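 as to activation: cells pre-induced with doxycycline then dosed without doxycycline; series mostly up to about 56 µM; 0% = DMSO vehicle and 100% = reference activator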
# Cellular tumor antigen p53 (Homo sapiens), sequence (P04637 whole entry, looked up): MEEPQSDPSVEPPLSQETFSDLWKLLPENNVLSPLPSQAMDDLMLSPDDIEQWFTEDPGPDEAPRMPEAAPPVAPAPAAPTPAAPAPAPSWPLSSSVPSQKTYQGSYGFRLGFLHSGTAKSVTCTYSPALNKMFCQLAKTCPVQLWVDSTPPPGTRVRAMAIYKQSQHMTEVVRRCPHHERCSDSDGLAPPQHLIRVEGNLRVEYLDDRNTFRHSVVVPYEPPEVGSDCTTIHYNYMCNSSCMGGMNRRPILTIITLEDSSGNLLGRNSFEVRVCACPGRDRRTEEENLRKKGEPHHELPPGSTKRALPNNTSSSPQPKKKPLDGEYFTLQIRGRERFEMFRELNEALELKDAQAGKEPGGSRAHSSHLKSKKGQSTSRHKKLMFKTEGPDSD
# In short: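 NCI-H358 cells pre-induced 24 h with 10 ng/ml doxycycline for eGFP-delta133p53alpha, plated dox-free and exposed 24 h at 37C to titrated compounds. Fixed, Hoechst-stained; gated GFP peak intensity by laser scanning cytometry, normalized to DMSO (0%) and 57.5 uM 5-azacytidine (100%).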
# [2] = target: Retinaldehyde dehydrogenase 3 (Homo sapiens) (UniProt P47895); assay: qHTS for Inhibitors of the Aldehyde Dehydrogenase Family (ALDH1A3) Primary screen (AID 2061315)
# [3] = target: Retinaldehyde dehydrogenase 3 (Homo sapiens) (UniProt P47895); assay: qHTS for Inhibitors of the Aldehyde Dehydrogenase Family (ALDH1A3) Validation screen (AID 2061312); also: nearly all actives have a fitted effect of over 45% in size
# [4] = BET inhibitor-based combinations targeting novel dependencies in MECOM-rearranged (r) AML: SET-2 cell line (AID 2202231); conditions: SET-2 AML cells viability, CellTiter-Glo luminescence, 48 h; viability: active compounds read low, concentration not given here; also: nearly all actives have a fitted effect of over 35% in size;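 as to viability: plate controls were DMSO treated cells for no effect and wells without cells for full effect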
# In short: (§1)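 Readout: CellTiter-Glo luminescence. Exposure: 48 h, 11 concentrations, 500 cells/well. Metric: AUC and within-line Z-AUC after DMSO/empty-well normalization.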
# [5] = BET inhibitor-based combinations targeting novel dependencies in MECOM-rearranged (r) AML: OCI-AML3 cell line (AID 2202232); conditions: Potency: OCI-AML3 viability; also: nearly all actives have a fitted effect of over 35% in size
# In short: as §1
# [6] = BET inhibitor-based combinations targeting novel dependencies in MECOM-rearranged (r) AML: MV-4-11 cell line (AID 2202233); also: nearly all actives have a fitted effect of over 45% in size
# In short: (§2)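 Seeding density was 500 cells/well, and drug exposure lasted 48 hr under standard culture conditions. Read-out used CellTiter-Glo reagent with a 15 min room-temperature incubation before luminescence measurement; AUC and Z-AUC summarize the normalized responses.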
# [7] = BET inhibitor-based combinations targeting novel dependencies in MECOM-rearranged (r) AML: AML-191 cell line (AID 2202236; also: nearly all actives have a fitted effect of over 35% in size)
# In short: as §1
# [8] = BET inhibitor-based combinations targeting novel dependencies in MECOM-rearranged (r) AML: AML-194 cell line (AID 2202237; also: nearly all actives have a fitted effect of over 40% in size)
# In short: as §1
# [9] = BET inhibitor-based combinations targeting novel dependencies in MECOM-rearranged (r) AML: HNT-34 cell line (AID 2202234); also: nearly all actives have a fitted effect of over 35% in size
# In short: as §2
# [10] = BET inhibitor-based combinations targeting novel dependencies in MECOM-rearranged (r) AML: UCSD-AML1 cell line (AID 2202235); also: nearly all actives have a fitted effect of over 40% in size
# In short: as §2
# Potency is read from the fitted curve at half-maximal effect.
smiles,measurement,setting,value
CC1CC(O)/C=C/C(O)C(O)CC(=O)Cc2c(Cl)c(O)cc(O)c2C(=O)O1 (stereo unspecified),activation,[1],4.58%
same,Potency,[2],inactive
C/C=C/C=C/C(O)=C1\C(=O)[C@]2(C)C3C(C(=O)CC/C=C/C)=C(O)C4(C)C1[C@]1(C)O[C@@]4(O)[C@@]3(C)O[C@@]12O,activation,[1],1.53%
same,Potency,[2],inactive
C[C@@H]1O[C@@H](O[C@H]2[C@H](O[C@H]3[C@H](O[C@H]4CC[C@@]5(C)C(CC[C@]6(C)C5CC=C5[C@@H]7CC(C)(C)CC(=O)[C@]7(C)CC[C@]56C)[C@@]4(C)CO)O[C@H](C(=O)O)[C@@H](O)[C@@H]3O)O[C@H](CO)[C@H](O)[C@@H]2O)[C@H](O)[C@H](O)[C@H]1O (stereo partly specified),activation,[1],-17%
same,Potency,[2],inactive
Cc1csc(N(C(=O)CSc2ccc(-c3ccccc3)nn2)C2CC2)n1,activation,[1],10.5%
same,Potency,[3],2.82 µM (active)
CC[C@]1(O)C[C@@H]2CN(CCc3c([nH]c4ccccc34)[C@@](C(=O)OC)(c3cc4c(cc3OC)N(C)[C@H]3[C@@](O)(C(=O)OC)[C@H](OC(C)=O)[C@]5(CC)C=CCN6CC[C@]43[C@@H]65)C2)C1,activation,[1],-35.1%
same,Potency,[2],inactive
CC(=O)Oc1cc2c(s1)CCN([C@H](C(=O)C1CC1)c1ccccc1F)C2,activation,[1],0.477%
same,Potency,[2],inactive
COc1ccc2cc(C(C)C(=O)Oc3ccc(C(N)=S)cc3)ccc2c1 (stereo unspecified),activation,[1],-3.34%
same,Potency,[3],inactive
same,Potency,[2],inactive
O[C@@H](COc1cccc2ncccc12)CN1CCN(C2c3ccccc3[C@@H]3[C@H](c4ccccc42)C3(F)F)CC1 (stereo partly specified),activation,[1],22%
same,Potency,[3],inactive
same,Potency,[2],inactive
same,Potency,[4],26.3 µM (active)
same,Potency,[5],20.9 µM (active)
same,Potency,[6],18.6 µM (active)
same,Potency,[7],23.5 µM (active)
same,Potency,[8],23.5 µM (active)
CCC/C=C/C=C/C1CC(O)C(O)C(=O)C1CO (stereo unspecified),activation,[1],-17.6%
same,Potency,[2],inactive
CCCn1cnc2c(NCc3ccccc3)nc(N[C@H](CC)CO)nc21,activation,[1],2.33%
same,Potency,[2],inactive
COc1cccc(OC)c1-c1cc(C(=O)N[C@@H](CC(C)C)C(=O)O)nn1-c1ccnc2cc(Cl)ccc12,activation,[1],15.8%
same,Potency,[2],inactive
CN1C(CCl)Nc2cc(Cl)c(S(N)(=O)=O)cc2S1(=O)=O (stereo unspecified),activation,[1],-11.7% and -7.64%
same,Potency,[2],inactive
C/C(=C\CCC1(C)C2CCC(C2)C1(C)O)C(=O)O (stereo unspecified),activation,[1],-13.7%
same,Potency,[2],inactive
Cc1cc(NC(=O)Nc2ccc(F)c(F)c2)n(-c2ccccc2)n1,activation,[1],-15.8%
same,Potency,[3],inactive
same,Potency,[2],inactive
COc1ccc(S(=O)(=O)Nc2nc(-c3cccc([N+](=O)[O-])c3)cs2)cc1OC,activation,[1],1.67%
same,Potency,[2],inactive
C=Cc1cc2oc(-c3ccc(O)c(F)c3)nc2cc1O,activation,[1],-1%
same,Potency,[2],inactive
COc1ccc([C@@]2(O)c3c(ccc4c3OC(C)(CCC=C(C)C)C=C4)NC(=O)[C@@H]2OC)cc1 (stereo partly specified),activation,[1],-6.87%
same,Potency,[2],inactive
CC(C)C(CO)Nc1nc(Nc2ccc(C(=O)O)c(Cl)c2)c2ncn(C(C)C)c2n1 (stereo unspecified),activation,[1],6.21%
same,Potency,[3],inactive
same,Potency,[2],inactive
O=C(NCc1cccs1)c1cc2nc(-c3ccco3)cc(C(F)(F)Cl)n2n1,activation,[1],0.477%
same,Potency,[2],inactive
Cc1cc(OCc2nc(-c3ccccc3Cl)cs2)ccc1OCC(=O)O,activation,[1],-1.91%
same,Potency,[3],inactive
same,Potency,[2],inactive
O=C(O)COCCN1CCN([C@H](c2ccccc2)c2ccc(Cl)cc2)CC1,activation,[1],-5.73%
same,Potency,[3],inactive
same,Potency,[2],inactive
CC(O)C1C(=O)N2C(C(=O)O)=C(SC3CNC(C(=O)N(C)C)C3)C(C)C12 (stereo unspecified),activation,[1],-0.506% and -5.25%
same,Potency,[2],inactive
CC(C)CC(=O)n1cc(C(N)=O)c(=O)cc1C(O)c1ccccc1 (stereo unspecified),activation,[1],-1.53%
same,Potency,[2],inactive
CCCc1cc2c(N3CCN(C4=NCC(C)(C)S4)CC3)ncnc2s1,activation,[1],-16.2%
same,Potency,[2],inactive
CO[C@@H](Cc1ccc(OCCc2nc(-c3ccccc3)oc2C)c2ccsc12)C(=O)O,activation,[1],-6.25%
same,Potency,[2],inactive
C[C@@H]1C[C@@H]2O[C@H]2/C=C\C=C\C(=O)Cc2c(Cl)c(O)cc(O)c2C(=O)O1,Potency,[1],14.8 µM (active)
same,Potency,[2],inactive
C/C=C(/COC(=O)/C(C)=C/C)C(=O)OC/C=C/c1ccc(OC)cc1,activation,[1],0.893%
same,Potency,[2],inactive
COc1cc2c(Oc3ccc(-c4cnc(Nc5ccc(F)cc5)n(C)c4=O)cc3F)ccnc2cc1OCCCN1CCOCC1,activation,[1],11.5%
same,Potency,[3],11.2 µM (active)
same,Potency,[2],inactive
same,Potency,[4],20.9 µM (active)
same,Potency,[5],16.6 µM (active)
same,Potency,[6],0.0934 µM (active)
same,Potency,[9],0.372 µM (active)
same,Potency,[10],11.8 µM (active)
same,Potency,[7],5.9 µM (active)
same,Potency,[8],5.25 µM (active)
C=CC(=O)Nc1ccc(CN2C(=O)N(c3cc(OC)cc(OC)c3)Cc3cnc(Nc4ccc(N5CCN(C)CC5)cc4)nc32)cc1,Potency,[1],13.5 µM (active)
same,Potency,[2],inactive
CCOc1nc2cccc(C(=O)OCc3oc(=O)oc3C)c2n1Cc1ccc(-c2ccccc2-c2noc(O)n2)cc1,activation,[1],0%
same,Potency,[3],inactive
same,Potency,[2],inactive
Clc1ccc(Cn2c(Cc3ccccc3)nc3ccccc32)cc1,activation,[1],-5.25%
same,Potency,[3],inactive
same,Potency,[2],inactive
Cn1nnc(-c2ccc(-c3ccc(N4C[C@H](COP(=O)(O)O)OC4=O)cc3F)cn2)n1,activation,[1],-3.67%
same,Potency,[2],inactive
CC(=O)NC(Cc1c[nH]c2ccccc(=O)c12)C(=O)O (stereo unspecified),activation,[1],-2.29%
same,Potency,[2],inactive
O=C(Nc1cnc(Cl)nc1)c1ccc(F)c(F)c1,activation,[1],5.25%
same,Potency,[3],inactive
same,Potency,[2],inactive
CC(=O)OC1/C(C)=C/C(=O)C(OC(C)=O)C(C)(C)/C=C/C(C)C(=O)C2(OC(C)=O)CC(C)C(OC(=O)c3ccccc3)C12 (stereo unspecified),activation,[1],-10.7%
same,Potency,[2],inactive
CCC(Nc1ncnc2nc[nH]c12)c1nc2cccc(F)c2c(=O)n1-c1ccccc1 (stereo unspecified),activation,[1],4.46%
same,Potency,[2],inactive
C/C(=C\Cc1c(O)c(Cl)c(C)c(C=O)c1O)CC/C=C(\C)[C@H]1CC(=O)C(C)(C)O1,activation,[1],-20.6%
same,Potency,[2],inactive
O=C(O)c1cc(I)ccc1NC(=O)[C@H](Cc1ccccc1)NCc1ccccc1,activation,[1],-19.7%
same,Potency,[2],inactive
O=C(Nc1ccc(-c2ccc(Cl)c(Cl)c2)cc1)C1=C(O)c2ccccc2S(=O)(=O)N1,activation,[1],-5.73%
same,Potency,[2],inactive
CC[C@H](Nc1ncnc2nc[nH]c12)c1nc2cccc(F)c2c(=O)n1-c1ccccc1,activation,[1],21.6% and 7.67%
same,Potency,[2],inactive
same,viability,[4],94.4%
same,Potency,[5],4.68 µM (active)
COCc1c(O)c(C(=O)O)c(C)c2c1OC(=O)c1c(C)cc(O)c(CO)c1O2,activation,[1],0.893%
same,Potency,[2],inactive
O=c1cc(NCCCN[C@@H]2CCOc3c(Br)cc(Br)cc32)[nH]c2ccsc12,activation,[1],0.477%
same,Potency,[2],inactive
COc1ccc(-n2[nH]c(=O)c3[nH]c4cc(Cl)ccc4c(=O)c3c2=O)c(C)c1,activation,[1],9%
same,Potency,[2],inactive
O=C(Cc1c(F)cccc1F)Nc1cc(OCc2ccc(Cl)cc2)ccn1,activation,[1],15.7%
same,Potency,[2],inactive
COCCCNCC1COc2ccccc2O1 (stereo unspecified),activation,[1],-6.68%
same,Potency,[2],inactive
Cc1c2cc(c(C(=O)O)c1C)OC1OC(C(O)C(O)C1O)C(O)C(O)C1OC(O2)C(O)C(O)C1O (stereo unspecified),activation,[1],-5.34%
same,Potency,[2],inactive
O=C(O)[C@H](Cc1ccc(Nc2nccc3ccncc23)cc1)NC1=C(Br)C(=O)C12CCCCC2,activation,[1],-6.21%
same,Potency,[2],inactive
Clc1ccc(C(Cn2ccnc2)OCc2c(Cl)cccc2Cl)c(Cl)c1 (stereo unspecified),activation,[1],27.9% and 17%
same,Potency,[2],inactive
same,Potency,[4],26.3 µM (active)
same,Potency,[5],10.5 µM (active)
same,Potency,[6],18.6 µM (active)
same,Potency,[9],26.3 µM (active)
same,Potency,[10],inactive
same,Potency,[8],18.6 µM (active)
O=C(O)c1cc(O)c2cccc(O)c2c1O[C@@H]1O[C@H](CO)[C@@H](O)[C@H](O)[C@H]1O,activation,[1],-20.5%
same,Potency,[2],6.31 µM (active)
C#Cc1cccc(Nc2nc3cc(C(=O)O)ccc3c3cncnc23)c1,activation,[1],8.04%
same,Potency,[2],inactive
Cc1c(CN(C)C(=O)/C=C/c2cnc3c(c2)CCC(=O)N3)oc2ccccc12,activation,[1],8.33%
same,Potency,[2],inactive
CN(Cc1ccc(C(=O)O)cc1)c1ccc(OCc2c(-c3c(Cl)cccc3Cl)noc2C2CC2)nc1C(F)(F)F,activation,[1],-10.5%
same,Potency,[2],inactive
C/C=C/CCC1Cc2cc(O)c(CCCC)c(O)c2C(=O)O1 (stereo unspecified),activation,[1],-16%
same,Potency,[2],inactive
CC(=O)NC1C(OC(C)(C)C2CCC3(C)C=C(C4CCC5C4(C)CC(O)C4OC(C(C)(C)O)CCC45C)CCC3O2)OC(CO)C(O)C1O (stereo unspecified),activation,[1],-3.05%
same,Potency,[2],inactive
COc1c(C(CC(C)C)OC(C)=O)ccc(Oc2c(O)cc(C)cc2/C=C/C(C)=O)c1C(=O)O (stereo unspecified),activation,[1],-25.2%
same,Potency,[2],inactive
COc1cc(/C=C/C(=O)NCCn2c(C(F)(F)F)cc3ccccc32)cc(OC)c1OC,activation,[1],-3.67%
same,Potency,[2],inactive
CC(C)(Cc1nc(-c2ccc(O)cn2)no1)C(=O)NC1=C(C(=O)O)CCCC1,activation,[1],2.86%
same,Potency,[2],inactive
COc1ccc(OC)c(-c2ccc(NC(=O)c3ccncc3F)cc2)c1,activation,[1],-5.73%
same,Potency,[2],inactive
CC/C=C\C/C=C\C/C=C\CCCCCCCC(=O)OCC(O)COC1OC(CO)C(O)C(O)C1O (stereo unspecified),activation,[1],29.8%
same,Potency,[2],inactive
C[C@@H]1O[C@@H](O[C@@H]2\C=C/C=C\C=C/C=C\C[C@H](C)OC(=O)/C=C\[C@H]3O[C@@H]3C[C@H](O)C[C@]3(O)C[C@@H](O)[C@@H](C(=O)O)[C@H](C2)O3)[C@H](O)[C@H](N)[C@@H]1O,activation,[1],17.7%
same,Potency,[2],inactive
same,viability,[4],112%
same,Potency,[5],inactive
same,Potency,[6],inactive
same,Potency,[9],inactive
same,Potency,[10],inactive
same,Potency,[7],inactive

# Source: PubChem BioAssay (NCATS)
